# Reference: PubChem BioAssay AID489018 (Southern Research Specialized Biocontainment Screening …, 2010)
# About 350 (15%) of roughly 2,300 compounds were called active. How the calls were made is not given here. The list is a sample of the results. Measured potencies and affinities stand elsewhere.
# Experiment: HepG2 cell cytotoxicity, dose response, cytotoxicity control for non-replicating M. tuberculosis project (AID 489018);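 further: HepG2 human liver cells; 100% = vehicle-treated cells and 0% = background signal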
# Conditions: series mostly up to 20 µM; viability: at the top concentration
row,Structure (SMILES),viability
1,O=C(COc1ccc(-c2ccccc2)cc1)Nc1cccnc1,100% (inactive)
2,O=C(COc1ccc(Nc2ccccc2)cc1)OCC(=O)N1CCCCC1,102% (inactive)
3,CCn1nnc(NC(=O)c2sc3ccccc3c2Cl)n1,92.3% (inactive)
4,O=C(Nc1nccs1)c1sc2ccccc2c1Cl,80.8% (inactive)
5,CCCc1ccc(OCc2ccc(C(=O)N/N=C/c3cccnc3)o2)cc1,85.4% (inactive)
6,O=C(Nc1ccc(Cl)c(Cl)c1)O/N=C/c1ccncc1,105% (inactive)
7,CC(C)(C)/C(O)=C/c1nc2ccccc2oc1=O,100% (inactive)
8,O=C(COc1ccccc1)NNc1nc2ccccc2s1,105% (inactive)
9,O=C(N/N=C/c1cc([N+](=O)[O-])ccc1O)C1CCCCC1,75.8% (inactive)
10,Cc1ccc(-c2ccc(/C=N/NC(=O)CN3CCCC3)o2)cc1Cl,117% [at 5 µM] (inactive)
11,Nc1ccc2nc3c(c(Cl)c2c1)CCCC3,86% (inactive)
12,CCOC(=O)c1cnc(Nc2nc3ccccc3o2)nc1CSC(=S)N1CCCCC1,99.8% [at 5 µM] (inactive)
13,Oc1ccccc1/C=N/Nc1nc2ccccc2o1,71.9% [at 5 µM] (inactive)
14,O=C(OCCCOC(=O)c1ccc([N+](=O)[O-])o1)c1ccc([N+](=O)[O-])o1,95.3% (inactive)
15,COc1cccc(/C=C2\SC(=S)N(CCC(=O)N3CCCCC3)C2=O)c1,71.2% (inactive)
16,CN1C(=O)/C(=C/c2cccc(Cl)c2)Sc2ccc(C(=O)N3CCCC3)cc21,80.6% (inactive)
17,O=C1Nc2cc(C(=O)NCCCN3CCOCC3)ccc2S/C1=C/c1cccc(Cl)c1,74.6% (inactive)
18,Cc1ccc2oc(=O)c3cc(C(=O)NCCCN4CCCCCC4)sc3c2c1,97.4% (inactive)
19,Cc1ccc(/C=N/NC(=O)C2COc3ccccc3O2)s1 (stereo unspecified),77.9% (inactive)
20,Cc1ccnc(NC(=O)c2cc3ccccc3o2)c1,78.3% (inactive)
21,CC(C)(C)C(=O)/C=C/Nc1ccccc1O,98.5% (inactive)
22,O=C(OCC(=O)N1CCN(c2ccccc2)CC1)c1ccc(Cl)cc1[N+](=O)[O-],93.7% (inactive)
23,COc1cc(NCCC(=O)c2cccs2)c(OC)cc1Cl,95.9% (inactive)
24,COC(=O)C1=C(N)OC2=C(C(=O)CC(C)(C)C2)C1c1cccnc1 (stereo unspecified),106% (inactive)

row,Structure (SMILES),viability
1,CCOC(=O)CNC(=O)CNC(=O)c1nn(-c2ccc(OC)c(Cl)c2)c(=O)c2ccccc12,93.9% (inactive)
2,Cc1cc(Cl)cc(C)c1OCCCCn1ccnc1,91.2% (inactive)
3,CCCCn1c(=O)c(C(=O)Nc2ncccc2C)c(O)c2ccccc21,71.7% (inactive)
4,CCCCCCn1c(=O)c(C(=O)Nc2nnc(C)s2)c(O)c2ccccc21,99.1% (inactive)
5,CCn1c(=O)c(C(=O)Nc2ncccc2C)c(O)c2ccccc21,75.3% (inactive)
6,C=CCn1c(=O)c(C(=O)Nc2cccnc2)c(O)c2ccccc21,92.8% [at 5 µM] (inactive)
7,Cc1cccnc1NC(=O)c1c(O)c2ccccc2n(C)c1=O,93.5% [at 5 µM] (inactive)
8,CCCCn1c(=O)c(C(=O)Nc2nnc(C(C)C)s2)c(O)c2ccccc21,106% (inactive)
9,Cc1cccc(NCc2ccc([N+](=O)[O-])s2)c1,93.2% (inactive)
10,c1coc(CNc2nc(N3CCCCC3)nc3ccccc23)c1,93.1% [at 5 µM] (inactive)
11,Cc1ccc(NC(=O)COC(=O)C2=COCCO2)c([N+](=O)[O-])c1,106% (inactive)
12,Cn1c(NC(=O)c2ccccc2)nc2ccccc21,87.3% [at 5 µM] (inactive)
13,COc1ccc2c(c1)sc(=N)n2C,110% [at 5 µM] (inactive)
14,Cc1ccc2c(c1)c(C1=c3ccccc3=NC1=O)c(O)n2C,85.1% (inactive)
15,COc1ccc(COc2cccc(C=O)c2)cc1,96% (inactive)
16,COc1ccc(C(=O)OCn2nnc3ccccc3c2=O)cc1[N+](=O)[O-],112% [at 5 µM] (inactive)
17,COc1ccc(C(=O)C2CCCN(C(=O)c3ccc(CSC)o3)C2)cc1F (stereo unspecified),101% (inactive)
18,O=C(N/N=C/c1ccc[nH]1)c1ccncc1,97.8% (inactive)
19,CCOC(=O)CC(=O)Nc1ccc(C(=O)OCC)cc1,96.9% (inactive)
20,C/C(=N\Nc1nc2ccccc2[nH]1)c1cc2ccccc2o1,89.5% [at 5 µM] (inactive)
21,COc1cc(Cl)cc(/C=N/NC(N)=O)c1O,103% [at 5 µM] (inactive)
22,Cc1cc(N/N=C/c2ccccc2[N+](=O)[O-])nc(-n2nc(C)cc2C)n1,82.7% [at 5 µM] (inactive)
23,O=C(N/N=C/C=C/c1ccccc1[N+](=O)[O-])c1ccncc1,95.8% (inactive)
24,O=C(NNc1nc2ccccc2s1)Nc1ccc(F)cc1,95% (inactive)

row,Structure (SMILES),viability
1,NC(N)=N/N=C/c1cccc([N+](=O)[O-])c1O,99.4% (inactive)
2,O=C(N/N=C/c1cccc([N+](=O)[O-])c1O)c1cccs1,90% (inactive)
3,CCc1nnc(NC(=O)c2cc3ccccc3oc2=O)s1,111% [at 5 µM] (inactive)
4,Cn1c(=O)[nH]c(=O)c2c1nc([N+](=O)[O-])n2Cc1ccccc1,75.2% [at 5 µM] (inactive)
5,C=CCc1cc(Cl)ccc1OCCCn1ccnc1,90.9% (inactive)
6,COc1ccc(C2(O)CCN(CC(=O)Nc3nc(-c4ccccc4)cs3)CC2)cc1,74.6% (inactive)
7,Cc1onc(-c2ccccc2Cl)c1C(=O)O/N=C(\N)c1ccc([N+](=O)[O-])o1,82.2% (inactive)
8,CCC(CC)COC(=O)C(C#N)c1nc2ccccc2nc1N1CCN(CC)CC1 (stereo unspecified),80.2% (inactive)
9,NCCOc1ccc(C23CC4CC(CC(C4)C2)C3)cc1,92.4% (inactive)
10,O=c1[nH]c2ccccc2c2oc(CCl)nc12,105% [at 5 µM] (inactive)
11,N=C1/C(=C/c2ccc(OC(=O)c3ccco3)cc2)C(=O)N=C2SC=CN12,98.9% (inactive)
12,COC(=O)CN(C#N)c1nc(N(C)C)nc(N(C)C)n1,101% (inactive)
13,O=C(Nc1nnc(C2=COCCO2)o1)c1cccc(C(F)(F)F)c1,74.1% (inactive)
14,O=C(N/N=C/c1ccc(O)cc1)c1cccc(C(F)(F)F)c1,95.1% (inactive)
15,COc1cccc(CN2CCC(N(CCc3ccccc3)Cc3ccccc3)CC2)c1OC,73.7% (inactive)
16,OCC#CCSc1nnc(-c2ccc(Br)cc2)o1,98.8% (inactive)
17,COc1cccc(COC(=O)CCNC(=O)c2ccc(Br)cc2)c1OC,101% [at 5 µM] (inactive)
18,CCOC(=O)COc1ccc(C(=O)Nc2cccc(Cl)c2C)cc1,90.5% (inactive)
19,O=C(NNC1=Nc2ccccc2SC1)c1ccc(F)cc1,80.8% (inactive)
20,O=C(Nc1nnc(-c2ccc(Br)cc2)o1)c1ccco1,90.6% (inactive)
21,O=C(Nc1nnc(-c2ccco2)o1)c1ccc(Cl)s1,100% [at 5 µM] (inactive)
22,CCOc1cc(-c2nnc(NC(=O)c3ccco3)o2)cc(OCC)c1OCC,71.3% (inactive)
23,CCOc1ccc(OCCSc2ccc(S(=O)(=O)N3CCN(C)CC3)cn2)cc1,96.9% [at 5 µM] (inactive)
24,COC(=O)c1ccc(Sc2nnnn2-c2ccccc2)c([N+](=O)[O-])c1,98.1% (inactive)

row,Structure (SMILES),viability
1,FC(F)c1nnc2ccc(Cl)nn12,116% (inactive)
2,O=C(N/N=C/c1ccc([N+](=O)[O-])s1)c1cccnc1,70.9% (inactive)
3,O=C(COc1ccccc1)Nc1nnc(-c2ccc3c(c2)CCCC3)o1,101% (inactive)
4,Cc1cc(Cl)ccc1OCC(=O)NNC(=O)c1cnccn1,100% [at 5 µM] (inactive)
5,O=C(N/N=C\c1ccc([N+](=O)[O-])s1)c1cncc(Br)c1,86.6% [at 5 µM] (inactive)
6,Cc1c(C(=O)N(C)C)sc2nc(-c3ccccn3)[nH]c(=O)c12,105% [at 5 µM] (inactive)
7,CN(C)CCCNc1nc2sc3c(c2c(=O)n1CCc1ccccc1)CCCCC3,86.3% [at 5 µM] (inactive)
8,CN(C)CCCn1c(=O)n(C2CCCCC2)c(=O)c2c3c(sc21)CCCCC3,75.5% (inactive)
9,Cn1c(O)c(C(=Nc2ccccc2)SCc2ccccc2Cl)c(=O)n(C)c1=O,75% (inactive)
10,CCc1cc(OCCCCNCc2ccccc2)ccc1Cl,97.5% (inactive)
11,C=CCOc1ccc(CNCCO)cc1OCC,104% (inactive)
12,C/C(=N/Nc1ccnc2cc(Cl)ccc12)c1ccc(N)cc1,74.7% (inactive)
13,CC1CCN(C(=O)COC(=O)c2cc3ccccc3cc2O)CC1,93.4% (inactive)
14,CCc1c(C)c2ccc(OCC(=O)OC)cc2oc1=O,99% (inactive)
15,COc1n[nH]c(C(=O)Nc2cc(F)ccc2C)c1[N+](=O)[O-],75.7% (inactive)
16,Cc1cc(C)cc(OCC(=O)N/N=C/c2ccc([N+](=O)[O-])o2)c1,92% (inactive)
17,Cc1cc(C(=O)N/N=C/c2ccc([N+](=O)[O-])o2)c(C)o1,88.4% (inactive)
18,Cc1cccc(NC(=O)c2ccc([N+](=O)[O-])o2)c1C,95% (inactive)
19,Cc1ccccc1NC(=O)c1ccc([N+](=O)[O-])o1,102% [at 5 µM] (inactive)
20,Nc1nonc1C(=O)N/N=C/c1ccc([N+](=O)[O-])o1,82.7% (inactive)
21,COc1ccc(C(=O)NCC(=O)N/N=C/c2ccc([N+](=O)[O-])o2)cc1OC,91.9% (inactive)
22,O=[N+]([O-])c1ccc(/C=N/NS(=O)(=O)c2ccc(Cl)cc2)o1,103% (inactive)
23,O=C(Nc1ccccc1)c1cc2ccccc2o1,85.3% (inactive)
24,CN1C(c2ccccc2)CC(=NO)CC1c1ccccc1 (stereo unspecified),108% (inactive)

row,Structure (SMILES),viability
1,COc1ccccc1NC(=O)c1cnc(SC)nc1,118% (inactive)
2,O=C(CC(=O)c1cc(Cl)ccc1O)c1ccccc1,102% [at 5 µM] (inactive)
3,COc1ccc(-c2noc(-c3cc4ccccc4oc3=O)n2)cc1,100% (inactive)
4,O=C(N/N=C/c1ccc(Br)s1)c1ccccc1[N+](=O)[O-],90.1% (inactive)
5,CCc1nnc(N/N=C/c2ccc(-c3ccc([N+](=O)[O-])cc3)o2)n1N,95.3% (inactive)
6,O=C(N/N=C\c1ccc([N+](=O)[O-])o1)C1COc2ccccc2O1 (stereo unspecified),101% (inactive)
7,CCCCCCCC(=O)N/N=C/c1ccc([N+](=O)[O-])o1,97.7% (inactive)
8,O=C(N/N=C\c1ccc([N+](=O)[O-])o1)c1cncc(Br)c1,109% [at 5 µM] (inactive)
9,Cc1nonc1C(=O)N/N=C/c1ccc([N+](=O)[O-])o1,96.3% (inactive)
10,Cc1ccc(OCC(=O)N/N=C/c2ccc([N+](=O)[O-])o2)cc1,95.7% (inactive)
11,O=C(N/N=C/c1ccc([N+](=O)[O-])o1)c1sc2ccccc2c1Cl,78.8% (inactive)
12,COc1ccccc1OCC(=O)N/N=C/C=C/c1ccc([N+](=O)[O-])o1,93.9% (inactive)
13,Brc1c(-c2ccc3c(c2)OCO3)nc2ncccn12,86.5% [at 5 µM] (inactive)
14,O=C(Nc1ccc(N2CCN(C(=O)c3ccco3)CC2)c(Cl)c1)c1cccs1,72% (inactive)
15,COC(=O)c1ccccc1Sc1ncnc2onc(C)c12,113% (inactive)
16,Cc1c(Cl)cccc1-c1ccc(CNCc2ccccn2)o1,94.3% (inactive)
17,N#Cc1nc(-c2ccc(OCc3ccccc3)cc2)oc1NCCCn1ccnc1,77.7% (inactive)
18,CCOC(=O)C(C)Oc1cc(Cl)c(C=O)cc1OC (stereo unspecified),94.7% (inactive)
19,N/N=C(/Cc1nc2ccccc2[nH]1)c1ccc([N+](=O)[O-])cc1,96.1% (inactive)
20,O=C(Nc1cc(C(F)(F)F)ccc1-n1cncn1)c1ccc([N+](=O)[O-])o1,103% (inactive)
